From PubChem BioAssay AID1159580 (chemical genetic matrix, 2015)
Where “and” joins values, the source holds several entries; their conditions need not be identical. Equal entries are not always repeated. Hit rate of the full screen: of about 5,500 compounds, about 2,000 (36%) were called active. Inconclusive results (about 18%) are left out. Rule as the data show it: active = normalized growth mostly below about 0.91 (no sharp cut-off); inconclusive = no clear call, values can overlap the other calls; inactive = mostly above about 0.92. This is one part of the list.

Experiment: chemical genetic growth profiling, strain panel (AID 1159580);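 also: tested at 20 µM; growth read once vehicle control cultures reached saturation at 30 °C; 1 = growth at the plate median or of vehicle wells; lower values mean less growth of the strain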
Settings: S. cerevisiae deletion strains, growth OD

Measured: normalized growth

CN(C)C(=S)SSC(=S)N(C)C
active: locus YAL013W, strain DEP1, active compounds read low 0.0581 | locus YAL021C, strain ccr4, active compounds read low 0.0666 | locus YAL026C, strain drs2, active compounds read low 0.0601 | locus YAL030W, strain snc1, active compounds read low 0.0553 | locus YBL061C, strain skt5, active compounds read low 0.0618 | locus YBR009C, strain hhf1, active compounds read low 0.0687 | locus YBR021W, strain FUR4, active compounds read low 0.0817 | locus YBR023C, strain chs3, active compounds read low 0.061 | locus YBR171W, strain sec66, active compounds read low 0.074 | locus YBR229C, strain ROT2, active compounds read low 0.048 | locus YBR231C, strain swc5, active compounds read low 0.0647 | locus YBR279W, strain paf1, active compounds read low 0.0589 | locus YCL011C, strain gbp2, active compounds read low 0.0557 | locus YCL016C, strain dcc1, active compounds read low 0.0628 | locus YCL029C, strain bik1, active compounds read low 0.0606 | locus YCL061C, strain MRC1, active compounds read low 0.0642 | locus YCL069W, strain vba3, active compounds read low 0.0641 | locus YCR088W, strain abp1, active compounds read low 0.0578 | locus YDL005C, strain med2, active compounds read low 0.0735 | locus YDL035C, strain GPR1, active compounds read low 0.0496 | locus YDL040C, strain nat1, active compounds read low 0.0566 | locus YDL074C, strain BRE1, active compounds read low 0.08 | locus YDL101C, strain DUN1, active compounds read low 0.0541 | locus YDL134C, strain PPH21, active compounds read low 0.048 | locus YDL192W, strain arf1, active compounds read low 0.0606 | locus YDR001C, strain nth1, active compounds read low 0.0555 | locus YDR069C, strain doa4, active compounds read low 0.0622 | locus YDR101C, strain arx1, active compounds read low 0.0568 | locus YDR137W, strain rgp1, active compounds read low 0.0857 | locus YDR150W, strain NUM1, active compounds read low 0.0561 | locus YDR159W, strain sac3, active compounds read low 0.0951 | locus YDR162C, strain NBP2, active compounds read low 0.0528 | locus YDR195W, strain ref2 0.147 | locus YDR297W, strain sur2, active compounds read low 0.0586 | locus YDR318W, strain mcm21, active compounds read low 0.0615 | locus YDR334W, strain swr1, active compounds read low 0.0607 | locus YDR335W, strain msn5, active compounds read low 0.0573 | locus YDR388W, active compounds read low 0.0573 | locus YDR392W, strain spt3, active compounds read low 0.0953 | locus YDR502C, strain sam2, active compounds read low 0.0603 | locus YEL003W, strain gim4, active compounds read low 0.0529 | locus YEL037C, strain rad23, active compounds read low 0.0561 | locus YEL061C, strain CIN8 (second series), active compounds read low 0.06 | locus YEL061C, strain CIN8, active compounds read low 0.0482 | locus YER015W, strain faa2, active compounds read low 0.0644 | locus YER016W, strain bim1, active compounds read low 0.0587 | locus YER110C, active compounds read low 0.0744 | locus YER111C, strain swi4, active compounds read low 0.0843 | locus YER155C, strain BEM2 (second series), active compounds read low 0.0839 | locus YER155C, strain BEM2, active compounds read low 0.0634 | locus YER167W, strain BCK2, active compounds read low 0.0494 | locus YFR010W, strain ubp6, active compounds read low 0.067 | locus YGL078C, strain dbp3, active compounds read low 0.0559 | locus YGL086W, strain mad1, active compounds read low 0.0545 | locus YGL167C, strain pmr1, active compounds read low 0.0722 | locus YGL173C, strain kem1, active compounds read low 0.0644 | locus YGL227W, strain vid30, active compounds read low 0.0589 | locus YGL240W, strain doc1, active compounds read low 0.0761 | locus YGL248W, strain PDE1, active compounds read low 0.0464 | locus YGL253W, strain hxk2, active compounds read low 0.0521 | locus YGR078C, strain PAC10, active compounds read low 0.0501 | locus YGR135W, strain pre9, active compounds read low 0.0684 | locus YGR229C, strain SMI1, active compounds read low 0.0575 | locus YGR252W, strain gcn5, active compounds read low 0.158 | locus YHR013C, strain ard1, active compounds read low 0.107 | locus YHR027C, strain rpn1, active compounds read low 0.0609 | locus YHR030C, strain SLT2, active compounds read low 0.0503 and 0.115 | locus YHR079C, strain IRE1 (second series), active compounds read low 0.0559 | locus YHR079C, strain IRE1, active compounds read low 0.109 | locus YHR094C, strain hxt1, active compounds read low 0.0581 | locus YHR129C, strain ARP1, active compounds read low 0.0536 | locus YHR142W, strain chs7, active compounds read low 0.0711 | locus YHR200W, strain rpn10, active compounds read low 0.0592 | locus YIL066C, strain RNR3, active compounds read low 0.0523 | locus YIL073C, strain SPO22, active compounds read low 0.0945 | locus YIL125W, strain kgd1, active compounds read low 0.0556 | locus YIR030C, strain dcg1, active compounds read low 0.0579 | locus YJL092W, strain hpr5, active compounds read low 0.0561 | locus YJL095W, strain BCK1 (second series), active compounds read low 0.057 | locus YJL095W, strain BCK1, active compounds read low 0.049 and 0.102 | locus YJL115W, strain asf1, active compounds read low 0.0685 | locus YJL129C, strain trk1, active compounds read low 0.0884 | locus YJL134W, strain LCB3, active compounds read low 0.0489 | locus YJL154C, strain vps35, active compounds read low 0.0623 | locus YJL164C, strain tpk1, active compounds read low 0.0632 | locus YJL166W, strain qcr8, active compounds read low 0.0627 | locus YJL168C, strain set2, active compounds read low 0.0598 | locus YJL187C, strain SWE1 (second series), active compounds read low 0.0476 | locus YJL187C, strain SWE1, active compounds read low 0.0566 | locus YJR043C, strain POL32, active compounds read low 0.0614 | locus YJR066W, strain TOR1, active compounds read low 0.00175
inactive: locus YDL185W, strain tfp1, active compounds read low 0.967
